Inconclusive results are not listed. Active and inactive are the calls of the source. Calls come from the whole dose curve; as a rule, active = well fitted inhibition curve with a large enough effect; inconclusive = small, poorly fitted or top-dose-only effect; inactive = flat fitted curve, though single readings scatter.
Columns and labels:
Experiment in all cases: Cytotoxic Profiling of Annotated Libraries Using Quantitative High-Throughput Screening (AID 1296008); note: nearly all actives have a fitted effect of over 60% in size
Conditions in all cases: Five cell lines viability, CellTiter-Glo ATP luminescence, 48-72 h; max response: active compounds read low
[1] = system: HaCat
In short: (§1)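 Compounds were pin-transferred onto cells and incubated 48 or 72 hr at 37 degree Celsius, 95% humidity. CellTiter-Glo was added, plates sat 10 min at room temperature, then ATP-coupled luminescence was imaged as the viability read-out.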

[2] = system: KB-3-1
In short: as §1

[3] = system: NIH3T3
In short: as §1
% is set by controls: 0 for no effect and ±100 for the full control effect; potency is the fitted concentration of half-maximal effect.

O=c1[nH]c2cccc(N3CCN(Cc4ccc(-c5ccccc5)cc4)CC3)c2o1
max response [1]: -18.1% (inactive)
max response [2]: -24.1% (inactive)

O=c1[nH]c2ccc(C#CCN3CCC(Cc4ccccc4)CC3)cc2[nH]1
max response [1]: 0.764% (inactive)
max response [2]: -17.6% (inactive)

COc1ccc(S(=O)(=O)n2cnc3cc(C)c(C)cc32)cc1
max response [1]: -14.6% (inactive)
max response [2]: -13.8% (inactive)

COc1ccc2[nH]c(=O)c3c(c2c1)OC(C)(C)C=C3
max response [1]: -2% (inactive)
outcome [2]: inactive

C=C1C(=O)O[C@@H]2C[C@@]3(C)C[C@@H](O)C[C@H](C)C3=C[C@H]12
max response [1]: -8.34% (inactive)
outcome [2]: inactive

C/C=C(\C)C(=O)O[C@H]1C=CC(=O)O[C@H]1/C=C/[C@@H](O)[C@H](C)O
max response [1]: -16.7% (inactive)
max response [2]: -19.4% (inactive)

Cn1c(=O)c(F)c(Nc2ccc(I)cc2F)c2c(=O)n(CC(O)CO)cnc21 (stereo not given)
Potency [1]: 6.51 µM (active)
max response [2]: -14.5% (inactive)
Potency [3]: 1.3 µM (active)

C[C@H]1CC[C@@]2(OC1)O[C@H]1CC3[C@@H]4CC[C@@H]5C[C@@H](O[C@@H]6O[C@H](CO)[C@@H](O[C@@H]7O[C@@H](C)[C@H](O)[C@@H](O)[C@H]7O)[C@H](O)[C@H]6O[C@@H]6O[C@H](CO)[C@@H](O)[C@H](O)[C@H]6O)CC[C@]5(C)C4CC[C@]3(C)[C@H]1[C@@H]2C (stereo not given in full)
max response [1]: -24.5% (inactive)
max response [2]: 0.898% (inactive)

CCOC(=O)C1(CCOc2ccccc2)CCN(Cc2ccc(O)c(Cl)c2)CC1
max response [1]: 0.37% (inactive)
max response [2]: -15.3% (inactive)
max response [3]: -16.4% (inactive)

Reference: PubChem BioAssay (NCATS)
